# High-throughput results (PubChem BioAssay)
# An excerpt weighted towards active compounds, which were near 1.6% of everything screened.
# NPR1 activator = GC-A (human) enzyme activation; P16066; HEK293 GC-A cells, cGMP TR-FRET, EC30 ANP; 0% at EC30 ANP, 100% saturating ANP; activation, % at 10 µM; 0.14% of 370,000 active; AID 1671463; in the data active = activation above about 40%
# Rce1 inhib = yeast Ras-converting enzyme inhibition; Q03530; yeast membranes, quenched prenylated peptide cleavage fluorescence; calls only; 0.27% of 290,000 active;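 active = fall in fluorescence gain of 50% or more versus controls, with final raw signal at or below 3038400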
# Efflux pump mplx = inhibitors of Candida antifungal efflux pumps expressed in yeast; AID 485275; 0.44% of 330,000 active; S. cerevisiae Candida pump triplex, Nile Red efflux; inhibition, % at 10 µM;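 active = plate passing quality check with inhibition over a set limit, or well fluorescence over plate mean plus 4 SD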;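 also: Nile Red retained in pooled yeast measured as flow cytometry median fluorescence; higher means more Nile Red kept so more efflux inhibition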
# V-ATPase pH = alters yeast V-ATPase proton transport; S. cerevisiae, pHLuorin cytosolic pH fluorescence; response, % at 10 µM; 0.37% of 350,000 active; AID 504577; in the data active = response mostly above about 7.3%, no sharp cut-off; inactive = mostly below about 5.4%; also: actives read high
# NSD2 inh = inhibitors of human histone methyltransferase NSD2. NSD2 peptide methylation, AlphaScreen, 120 min. 0.54% of 310,000 active. inhibition, % at 12.5 µM; in the data active = inhibition above about 50%
# NPR2 activator = GC-B (human) receptor activation; HEK293-GC-B cells, CNP EC30, cGMP TR-FRET; 0% at EC30 CNP, 100% saturating CNP; activation, % at 10 µM; P20594; 0.11% of 370,000 active;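 active = activation at 10 µM reaching about 35% in either raw or pattern-adjusted values, limit read from the data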
# Alpha artifact = AlphaScreen assay artifact in NSD2 counter-screen. shares compounds with NSD2 inh. AlphaScreen artifact counterscreen, preloaded methylated H4 peptide. AC35, µM (doses to about 10 µM). 9.4% of 1,500 active. AID 1053174; call rule not given here
# Numbers stand for hits; – = inactive; · = no result given.
SMILES,NPR1 activator,Rce1 inhib,Efflux pump mplx,V-ATPase pH,NSD2 inh,NPR2 activator,Alpha artifact
O=C(O)CN1C(=O)/C(=C/c2ccc(SCc3ccccc3)o2)SC1=S,–,·,·,–,54,–,–
Cc1ccccc1CS(=O)(=O)Cc1ccc(C(=O)Nc2ccccc2C)o1,–,·,·,·,–,–,·
CCOC(=O)CC[C@@]1(C(=O)OCC)C[C@@H](CC(=O)N2CCOCC2)C(=O)N2CCCC=C21,–,·,·,·,·,–,·
CC(C)(C)C(=O)NC1CC2CCCC(C1)N2C(=O)Nc1ccc(Cl)cc1 (stereo not given),–,–,–,–,56.0,–,–
CN(CCc1ccccc1)C1CCCN(S(=O)(=O)N(C)C)C1 (stereo not given),–,–,–,–,53,–,–
Cc1ccc(Sc2ncccc2C(N)=O)cc1,–,–,–,–,106.2,–,–
Fc1ccc(CNc2nc(-c3cccnc3)nc3ccccc23)cc1,–,–,–,–,118.4,–,–
O=C(N/N=C1\C/C(=N\NC(=O)c2ccncc2)c2ccccc21)c1ccncc1,–,–,–,–,108,–,–
COC(=O)[C@H](CC(C)C)N(CCCc1cn(Cc2ccc(C)cc2)nn1)S(=O)(=O)c1ccc(F)cc1Br,–,·,·,·,·,–,·
O=C(c1ccccc1Oc1ccc(C(F)(F)F)cc1[N+](=O)[O-])N1CCOCC1,–,–,–,–,–,–,·
CC(=O)NCCOc1cccc(OCCNC(C)=O)c1,–,–,–,–,–,–,·
COCCNS(=O)(=O)c1ccccc1,–,–,–,–,–,–,·
C/C(=C\C(=O)c1cccnc1)Nc1ccc(O)cc1,–,–,–,–,77.7,–,–
CN1CCN(/N=C/c2nc(-c3ccccc3Cl)n3ccccc23)CC1,–,–,–,–,67.3,–,–
COc1ccc(CC(=O)NC2CCCCCC2)c(OC)c1,–,–,–,–,77.0,–,–
Cc1ccc2nc(-c3ccc(NC(=O)CSc4nnc(-c5cccc(Cl)c5)n4Cc4ccco4)cc3)sc2c1,–,·,·,·,–,–,·
Cc1c(C)n(Cc2ccc(-c3ccccc3C(=O)O)cc2)c2ccc(C(=O)N[C@@H](C)c3ccc([N+](=O)[O-])cc3)cc12,–,·,·,·,·,–,·
O=C(O)c1ccc(-n2cccc2/C=C2/NC(=O)N(c3ccccc3)C2=O)cc1,–,–,–,–,101.1,–,–
Cc1ccc(NC(=O)CN2C(=O)N/C(=C/c3cc(C)n(-c4cccc(C(=O)O)c4)c3C)C2=O)cc1,–,·,·,–,76.7,–,–
CCC(C)N(C(=O)CN1C(=O)C2CCCCN2C(=O)c2ccccc21)C(C)CC (stereo not given),–,·,·,·,–,–,·
O=C(c1cc(-c2ccc(Cl)c(Cl)c2)on1)N1CCCCCC1,–,–,–,–,81,–,–
COCCCNc1nc(-c2ccncc2)nc2ccccc12,–,–,–,–,–,–,·
CCOC(=O)c1c(NC(=O)COC)sc2c1CCCC2,–,–,–,–,57,–,–
Cc1cc(C)cc(NC(=O)CSc2nnc(-c3ccncc3)o2)c1,–,–,–,–,–,–,·
O=C(O)C1Sc2[nH]c(=O)sc2C2c3cc(Cl)ccc3OC(=O)C12 (stereo not given),–,–,–,–,–,–,·
SMILES,NPR1 activator,Rce1 inhib,Efflux pump mplx,V-ATPase pH,NSD2 inh,NPR2 activator,Alpha artifact
C[C@H](O)[C@@H]1CN2CCc3c([nH]c4c(-c5ccc6c(c5)OCO6)cccc34)[C@@H]2C[C@@H]1N(C)C(=S)NCCc1ccccc1,–,·,·,·,·,–,·
Cc1cc(C)c2c(c1)N[C@H](c1cccs1)[C@@H]1CCO[C@H]21,–,–,–,–,50.2,–,–
COc1cccc(N2CCN(CC(=O)NCc3cccc(OC)c3OC)CC2)c1,–,·,·,·,–,–,·
COc1ccc(/C=C2\N=C(C(C)(C)C)OC2=O)c(OC)c1,–,–,–,–,91.0,–,–
CC(C)CN1C(=O)[C@@]2(CC(=O)N(C)C2c2ccccc2)c2cc(-n3cc(CCc4ccccc4)nn3)ccc21 (stereo not given in full),–,·,·,·,·,–,·
CN1c2cccc3cccc(c23)N(C)C1(C)C,–,–,–,–,95,–,–
CC(C)N(Cc1cn(Cc2ccccc2)nn1)S(=O)(=O)c1ccc(F)cc1Br,–,·,·,·,·,–,·
O=C(/C=C/c1ccco1)Nc1ccccc1C(=O)O,–,–,–,–,73.3,–,–
COC(=O)[C@]12C[C@H](CC(=O)NCc3cccs3)C(=O)N(Cc3ccc(Cl)cc3Cl)C1=C[C@H](COCc1ccccc1)O[C@@H]2C,–,·,·,·,·,–,·
COC(=O)[C@]12C[C@H](CC(=O)NCc3ccc(OC)c(OC)c3)C(=O)N(Cc3ccc(Cl)cc3Cl)C1=C[C@H](C(C)(C)C)O[C@@H]2C,–,·,·,·,·,–,·
COc1ccc(S(=O)(=O)NCc2ccc3c(c2)OCO3)cc1OC,–,–,–,–,54.7,–,–
Cc1ccc2c(c1)S/C(=C\c1cccc[n+]1C)N2CCO,–,–,–,–,–,–,·
CCN(CC)C(=O)COc1ccc2oc(C)c(C(=O)OC(C)C)c2c1,–,–,–,–,114.4,–,–
COc1cc(O)c([C@@H](CC(=O)N2CC(C)CC(C)C2)c2ccc3c(c2)OCO3)c(OC)c1 (stereo not given in full),–,·,·,·,·,–,·
O=C(c1ccc2c(c1)OCO2)C1CCCN(Cc2ccc3cccc(F)c3n2)C1 (stereo not given),–,–,–,·,51.2,–,–
O=C(Nc1ccc2cn[nH]c2c1)c1c(Cl)cccc1Cl,–,–,–,–,–,–,·
CCn1c(-c2cc3c(C(F)(F)F)nn(C)c3s2)n[nH]c1=S,–,–,–,–,52,–,–
CCOC(=O)c1csc(COc2ccccc2Cl)n1,–,–,–,–,–,–,·
CN(C)c1ccc(NC2=C(Cl)C(=O)c3ccccc3C2=O)cc1,–,–,–,–,58.1,–,8.79µM
Cc1cccc(NC(=O)C2CC(=O)OC23CCCCC3)c1 (stereo not given),–,–,–,–,–,–,·
C[C@@H]1ON(C)[C@H]2C[C@H]3c4[nH]c5c(-c6ccc7c(c6)OCO7)cccc5c4CCN3C[C@@H]12,–,·,·,·,·,–,·
C/[N+]([O-])=C1\Cc2ccccc2C1=O,–,–,–,–,61,–,–
CNCCCOc1cccc(Oc2ccccc2)c1,–,–,–,–,127,–,–
CCOC(=O)c1ccc(S(=O)(=O)N2CCN(C(C)=O)CC2)cc1,–,–,–,–,–,–,·
O=S(=O)(c1ccc(Cl)s1)N1CCC(c2cn3ccccc3n2)CC1,–,·,·,·,–,–,·
O=C(OC12CCCN(C1)/C(=C/c1ccccc1)C2)C1CCCC1 (stereo not given),–,·,·,·,·,–,·
O=C(O)c1[nH]c2ccccc2c1C(c1ccccc1)c1c(C(=O)O)[nH]c2ccccc12,–,–,–,–,–,–,·
